Measurements taken from PubChem BioAssay (EPA / NIEHS).
“And” between values parts separate entries of the source, which are not always exact repeats. Identical values can stand only once. Some compounds were tested as several samples or in several runs, with calls that do not always agree. The source made the active and inactive calls. The calls were made as follows: active = hit-call score of the fitted dose curve at least 0.9, where 1 is the maximum; inactive = score below 0.9.

target: Bile acid receptor (Homo sapiens) (UniProt Q96RI1); test: ATG_IR1_CIS: Attagene CIS-FACTORIAL HepG2 Assay for human Nuclear Receptor Subfamily 1 Group H Member 4 (NR1H4), IR1 submotif (AID 2282946); settings: IR1 reporter transcription, actives raise or lower the signal
Experimental: ATG_CIS is a cell-based, multiplexed-readout assay that uses HepG2, a human liver cell line, with measurements taken at 24 hours after chemical dosing in a 24-well plate.ATG_IR1_CIS is one of 52 assay component(s) measured or calculated from the ATG_CIS assay. It is designed to make measurements of mRNA induction, a form of inducible reporter, as detected with fluorescence intensity signals by Reverse transcription polymerase chain reaction (RT-PCR) and Capillary electrophoresis technology.Data from the assay component ATG_IR1_CIS was analyzed into 1 assay endpoint. This assay endpoint, ATG_IR1_CIS, was analyzed with bidirectional fitting relative to DMSO as the negative control and baseline of activity. Using a type of inducible reporter, measures of mRNA for gain or loss-of-signal activity can be used to understand the reporter gene at the transcription factor-level as they relate to the gene NR1H4. Furthermore, this assay endpoint can be referred to as a primary readout, because this assay has produced multiple assay endpoints where this one serves a reporter gene function. To generalize the intended target to other relatable targets, this assay endpoint is annotated to the nuclear receptor intended target family, where the subfamily is non-steroidal.
Human liver HepG2 cells are transiently transfected with multiple reporter transcription units (MRTUs) in 6-well plates using FuGene 6 reagent (Roche; 3 ml FuGene/1 mg DNA). The MRTU constructs are regulated by a cis-regulating element (promoter). […] A major difference between the CIS and TRANS system is that in CIS activities of endogenous TFs are measured, whereas the TRANS assay evaluates changes in activities of exogenous, chimeric NR-Gal4 proteins. […] At the end of 24 hour incubation, total RNA was isolated using TriZol reagent (Invitrogen). The isolated RNA is then reverse-transcribed using oligo(dT) primer and Mo-MLV reverse transcriptase (Invitrogen) with DNAse I (Ambion) treatment for 30 min. The one-tenth of the produced cDNA was amplified by PCR using Taq DNA polymerase (Invitrogen) and two reporter sequence-specific primers. The PCR products were fluorescently labeled by primer extension with 6-arboxyfluorescein (6-FAM) 5'-labeled reporter sequence-specific primer (2 min at 95 C, 20 s at 68 C and 10 min at 72 C) and these products were digested with 5U of HpaI (New England Biolabs) for 2h at 37 C. The fragments were purified using Qiaquick PCR columns (Qiagen), analyzed on an ABI 3130xL genetic analyzer (Applied Biosystems) with peak positions identified by using a set of X-rhodamine (ROX)-labeled MapMarker1000 molecular weight standards (BioVentures). The raw capillary electrophoresis data was processed using Attagraph software (Attagene).

Bile acid receptor (Homo sapiens), sequence (Q96RI1 whole entry, looked up): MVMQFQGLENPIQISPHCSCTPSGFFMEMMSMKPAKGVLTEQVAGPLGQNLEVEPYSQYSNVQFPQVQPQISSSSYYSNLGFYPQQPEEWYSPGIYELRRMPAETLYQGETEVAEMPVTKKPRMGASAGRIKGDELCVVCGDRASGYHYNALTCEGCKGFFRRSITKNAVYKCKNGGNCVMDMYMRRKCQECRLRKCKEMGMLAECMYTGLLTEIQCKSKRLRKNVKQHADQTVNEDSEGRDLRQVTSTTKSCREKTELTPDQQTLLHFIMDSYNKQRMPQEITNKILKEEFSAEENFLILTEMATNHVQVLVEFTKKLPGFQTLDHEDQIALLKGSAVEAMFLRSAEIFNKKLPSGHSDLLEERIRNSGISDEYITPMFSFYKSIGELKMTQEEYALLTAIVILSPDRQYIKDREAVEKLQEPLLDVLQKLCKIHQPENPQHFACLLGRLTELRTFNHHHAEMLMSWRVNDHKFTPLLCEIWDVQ

SMILES | outcome | AC50
Cc1ncc(CO)c(CO)c1O | inactive | –
CCOC(=O)O[C@H](C)OC(=O)c1ccc2c(c1)cc(C(=O)NC1CCN(C(C)C)CC1)n2Cc1cc(-c2ccc(Cl)s2)on1 | inactive | –
CCCCCCCCOc1ccc(C(=O)c2ccccc2)c(O)c1 | inactive | –
O=C(O)Cn1c(=O)n(Cc2ccc(Br)cc2F)c(=O)c2ccc(Cl)cc21 | inactive | –
O=c1ccc2ccccc2o1 | inactive | –
Clc1ccccc1C(c1ccccc1)(c1ccccc1)n1ccnc1 | inactive | –
O=C(O)c1ccccc1-n1cc(C(=O)O)c(=O)c2cc(Nc3c(F)cc(F)cc3Cl)c(Cl)cc21 | inactive | –
Cc1ccc(C(C)C)cc1 | inactive | –
COCC(C)OCC(C)OCC(C)O (stereo not given) | inactive | –
COc1cc(C(=O)NC2CCN(C)CC2)ccc1Nc1ncc2c(n1)N(C1CCCC1)CC(F)(F)C(=O)N2C | inactive | –
O=CCCCC=O | inactive | –
c1ccc2ccccc2c1 | inactive | –
CCN(CC)C(=O)c1cc(S(=O)(=O)Cc2ccccc2)c(N2CCC(c3ccccc3)CC2)cc1N(CC)CCN(C)C | inactive | –
O=C1CCC(C2CCCCC2)CC1 | inactive | 151 µM (active) and 159 µM (active)
Cc1c2ccccc2c(C)c2c1ccc1ccccc12 | – | 6.62 µM (active)
Cc1cc2c(cc1C(F)(F)F)N(C(=O)Nc1ccc(Oc3cccnc3C)nc1)CC2 | inactive | –
CC(C)(c1cc(Br)c(O)c(Br)c1)c1cc(Br)c(O)c(Br)c1 | inactive | 16.3 µM (active)
CCCC(=O)OCCC(C)C | inactive | –
Cc1ccc2oc(CN(Cc3ccccc3)C(=O)Nc3c(F)cc(F)cc3F)c(-c3ccc(Cl)cc3)c2c1 | inactive | –

SMILES | outcome | AC50
CCCCCCCCCCCO | inactive | –
Cc1cc(F)ccc1-c1cc(N2CC[C@@H](O)[C@H]2CO)ncc1N(C)C(=O)C(C)(C)c1cc(C(F)(F)F)cc(C(F)(F)F)c1 | inactive | –
NCc1cccc(C2CCN(C(=O)c3ccc(C#Cc4ccccc4F)o3)CC2)c1 | inactive | –
Clc1cc(Cl)c2c(c1)N=C1CCCCCN1C2 | inactive | –
Cc1oc2c(NC(=O)c3c(Cl)cccc3Cl)cccc2c1C(C)(C)O | – | 158 µM (active)
OC12N=C(c3ccccc3)SC1Cc1cc(Cl)ccc12 (stereo not given) | inactive | –
CN(C[C@@H](CC[N+]12CCC(C3CCCCC3)(CC1)CC2)c1ccc(Cl)c(Cl)c1)C(=O)c1cc(C(F)(F)F)cc(C(F)(F)F)c1 | inactive | –
CCCCCCCCCCCC[N+](C)(C)C | inactive | –
c1ccc(C[n+]2cccc3ccccc32)cc1 | inactive | –
O=C(O)c1ccccc1C(=O)OCc1ccccc1 | inactive | –
CN1C(=O)N(c2ccccc2Br)Cc2cnc(Nc3ccc4c(c3)OCC(CO)O4)nc21 (stereo not given) | inactive | –
CCN(Cc1cccc(S(=O)(=O)O)c1)c1ccc(C(=C2C=CC(=[N+](CC)Cc3cccc(S(=O)(=O)O)c3)C=C2)c2ccccc2S(=O)(=O)[O-])cc1 | inactive | –
OCCO | inactive | –
CCCCCCCCOC(=O)c1cc(O)c(O)c(O)c1 | inactive | –
CCCCOC(=O)c1ccc(O)cc1 | inactive | –
Cc1cn([C@H]2C[C@H](N=[N+]=[N-])[C@@H](CO)O2)c(=O)[nH]c1=O | inactive | –
COc1ccc2cc(S(=O)(=O)N[C@H](CC(=O)N[C@H](Cc3ccc(CN4[C@H](C)CCC[C@@H]4C)cc3)C(=O)N(C)C(C)C)c3ccc4c(c3)OCO4)ccc2c1 | inactive | –
Oc1ccccc1 | inactive | –
CN(C)C(=O)C1(N2CCCCC2)CCN(CC[C@@]2(c3ccc(Cl)c(Cl)c3)CN(C(=O)c3ccccc3)CCO2)CC1 | inactive | –
